GPR151 ag – activators of human GPR151; Q8TDV0; PathHunter beta-arrestin GPR151 cells, luminescence; activation, % at 11.2 µM; hit rate 1% among 650,000; AID 1508602; in the data active means activation above about 4.9%;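 further: 0% = median of compound wells and 100% = cells with positive control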
MITF primary – inhibitors of human MITF | AlphaScreen MITF homodimerization, bead proximity signal | inhibition, % at 2.6 µM | hit rate 0.91% among 650,000; in the data active means inhibition above about 50%;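 further: 0% = vehicle wells with protein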
TEAD-YAP inh – TEAD-YAP interaction inhibition | AID 1259422 | HEK-TIYL cells, TEAD-Gal4/YAP UAS-luciferase luminescence | inhibition, % at 9.12 µM | hit rate 1.4% among 640,000; in the data active means inhibition above about 32%;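 further: 0% = median of test compound wells and 100% = reference inhibitor wells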
FBW7 activator – activators of human E3 ligase FBW7. AlphaScreen FBW7–phospho-cyclin E peptide binding, activator screen. normalized activity (activation), % at 26.1 µM. hit rate 0.13% among 650,000; in the data active means normalized activity above about 1.9%;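 further: purified mutant Fbw7 with reduced substrate affinity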
Target sequence (Q969H0 whole entry, looked up): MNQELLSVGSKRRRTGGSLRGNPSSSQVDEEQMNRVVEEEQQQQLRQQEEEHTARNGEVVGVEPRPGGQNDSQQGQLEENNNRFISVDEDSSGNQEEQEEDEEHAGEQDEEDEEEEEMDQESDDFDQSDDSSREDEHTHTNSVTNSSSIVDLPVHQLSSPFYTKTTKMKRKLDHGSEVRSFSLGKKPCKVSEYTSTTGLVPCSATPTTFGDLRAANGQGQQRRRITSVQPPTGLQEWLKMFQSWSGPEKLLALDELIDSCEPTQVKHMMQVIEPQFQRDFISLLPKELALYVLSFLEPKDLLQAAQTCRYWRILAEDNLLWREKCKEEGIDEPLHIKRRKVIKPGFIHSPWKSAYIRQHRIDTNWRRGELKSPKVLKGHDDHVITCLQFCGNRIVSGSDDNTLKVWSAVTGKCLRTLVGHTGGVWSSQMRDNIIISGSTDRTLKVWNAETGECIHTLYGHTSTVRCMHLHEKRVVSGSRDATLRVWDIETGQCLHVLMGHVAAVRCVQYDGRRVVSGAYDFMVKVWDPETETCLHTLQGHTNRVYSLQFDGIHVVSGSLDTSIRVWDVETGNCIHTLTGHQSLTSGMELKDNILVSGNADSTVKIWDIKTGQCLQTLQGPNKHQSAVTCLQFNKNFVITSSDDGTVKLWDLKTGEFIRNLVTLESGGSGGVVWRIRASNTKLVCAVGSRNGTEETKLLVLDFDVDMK
An asterisk follows results filed as active. In the library only some 3.4% were active in any assay of this set; here they are far more common.

For O=C(Nc1cccc(N2CCNC2=O)c1)C1CC12CCN(CCc1ccccc1)CC2 (configuration not stated) the results were GPR151 ag 0.3, MITF primary 1.7, TEAD-YAP inh -9.2 and FBW7 activator 0.1.
For COc1ccc(/C=C2\SC(=S)N(CCC(=O)OCCN3CCOCC3)C2=O)cc1 the results were GPR151 ag -0.2, MITF primary 12.2, TEAD-YAP inh 53.5* and FBW7 activator -0.1.
For O=C(Nc1ccc(Sc2nc3ccccc3s2)c(Cl)c1)c1cc([N+](=O)[O-])ccc1Cl the results were GPR151 ag -0.5, MITF primary 11.1, TEAD-YAP inh 32.1* and FBW7 activator 0.0.
COc1ccc(N2CCN(C(=O)CN(c3cccc(C)c3C)S(C)(=O)=O)CC2)cc1 was read as GPR151 ag 0.4, MITF primary 7.1, TEAD-YAP inh 7.3 and FBW7 activator -0.2.
Screening COC(CNC1CCCc2c1[nH]c1ccc(C)cc21)OC (configuration not stated) returned GPR151 ag 0.0, MITF primary 2.2, TEAD-YAP inh 14.3 and FBW7 activator -0.1.
For COCC[n+]1c(C)cc(/C=C2\Sc3ccccc3N2C)cc1C the results were GPR151 ag 0.2, MITF primary -7.2, TEAD-YAP inh 76.0* and FBW7 activator -0.1.
Screening CCN(CC)N=Nc1c(C)n(C)n(-c2ccccc2)c1=O returned GPR151 ag 0.0, MITF primary -13.6, TEAD-YAP inh -0.7 and FBW7 activator -0.1.
For Clc1ccc(-c2cnc3ccc(NCCc4cccnc4)nn23)cc1 the results were GPR151 ag 0.7, MITF primary -5.7, TEAD-YAP inh 51.6* and FBW7 activator -0.2.
Cc1cccc(N2CCN(C(=O)c3ccc(S(=O)(=O)c4ccc(F)cc4)c([N+](=O)[O-])c3)C(C)C2)c1 (configuration not stated) was read as GPR151 ag 3.4, MITF primary 14.4, TEAD-YAP inh 54.4* and FBW7 activator -0.1.
`C=CCN=c1scc(-c2ccco2)n1/N=C/c1cccs1` gave GPR151 ag 1.0, MITF primary 22.1, TEAD-YAP inh 34.2* and FBW7 activator -0.5.
Screening Nc1nc(-c2ccco2)nn1C(=O)c1ccccc1 returned GPR151 ag -0.3, MITF primary 16.4, TEAD-YAP inh -2.1 and FBW7 activator 2.0*.
CCOC(=O)CN(C)Cc1ccc(OC)cc1OC was read as GPR151 ag -0.3, MITF primary -0.7, TEAD-YAP inh -8.9 and FBW7 activator 0.0.
`Cc1cc(Cl)ccc1OCC(=O)Nc1nccs1` gave GPR151 ag -5.6, MITF primary 7.6, TEAD-YAP inh 65.2* and FBW7 activator -0.1.
Cc1nc2ncnn2c(N2CCC(C(=O)Nc3cccc(F)c3)CC2)c1C was read as GPR151 ag 2.2, MITF primary -2.2, TEAD-YAP inh 7.9 and FBW7 activator 0.0.
CC(=O)Nc1ccc(NC(=O)c2ccc(F)cc2)nc1 was read as GPR151 ag -0.1, MITF primary 5.5, TEAD-YAP inh -25.6 and FBW7 activator 0.1.
COc1ccccc1N1C(=O)NC2CC1(C)Oc1ccc(Br)cc12 (configuration not stated) was read as GPR151 ag 0.3, MITF primary 2.1, TEAD-YAP inh 3.8 and FBW7 activator 0.0.
`O=S(=O)(c1ccc(C(F)(F)F)cc1)N1CCC(c2nc3ccccc3[nH]2)CC1` gave GPR151 ag -0.4, MITF primary -5.5, TEAD-YAP inh 4.5 and FBW7 activator 1.0.
O=C(Nc1ccc2c(c1)OCO2)c1cc(C2CC2)on1 was read as GPR151 ag 1.3, MITF primary -12.7, TEAD-YAP inh -46.6 and FBW7 activator 0.2.
O=C(NNS(=O)(=O)c1cccc([N+](=O)[O-])c1)c1cccc(Br)c1 was read as GPR151 ag 3.7, MITF primary 10.1, TEAD-YAP inh -2.2 and FBW7 activator 0.2.
COc1ccc(S(=O)(=O)N(CCc2ccccc2)CC(=O)Nc2ccccc2OC)cc1 was read as GPR151 ag 0.3, MITF primary -1.9, TEAD-YAP inh 3.3 and FBW7 activator 0.4.
Screening Cc1onc(-c2c(Cl)cccc2Cl)c1C(=O)Nc1nc2ccc([N+](=O)[O-])cc2s1 returned GPR151 ag -0.9, MITF primary -10.2, TEAD-YAP inh 49.1* and FBW7 activator -0.2.
`CC(C)(C)/C(=C\c1nc2ccccc2[nH]c1=O)NN` gave GPR151 ag -6.2, MITF primary 3.2, TEAD-YAP inh 80.6* and FBW7 activator 0.0.
Cc1ccc(C)c(N2CCN(C(=O)c3ccc(S(=O)(=O)c4ccc(F)cc4)c([N+](=O)[O-])c3)CC2)c1 was read as GPR151 ag 0.1, MITF primary 15.2, TEAD-YAP inh 43.6* and FBW7 activator 0.1.
CCSC1=NSC2=NC(=O)/C(=C\c3ccc(Br)o3)C(=N)N12 was read as GPR151 ag -0.4, MITF primary 83.4*, TEAD-YAP inh 8.2 and FBW7 activator -0.4.
`CC1c2cccn2CCN1C(=O)c1cccc(OC2CCN(S(C)(=O)=O)CC2)c1` (configuration not stated) gave GPR151 ag 0.5, MITF primary 10.4, TEAD-YAP inh 5.5 and FBW7 activator 0.0.
`O=C1c2cccc([N+](=O)[O-])c2C(=O)N1c1ccc(Oc2cccc3ccccc23)cc1` gave GPR151 ag 1.1, MITF primary 5.8, TEAD-YAP inh 73.7* and FBW7 activator -0.1.
`COc1ccc(CN2CCCC2)c(OC)c1` gave GPR151 ag 0.8, MITF primary 25.8, TEAD-YAP inh 7.9 and FBW7 activator 0.1.
For CC(=O)/C=C/c1ccc(OCc2ccccc2)cc1 the results were GPR151 ag -4.5, MITF primary 8.5, TEAD-YAP inh 44.0* and FBW7 activator -0.1.
For CCN(Cc1ccccc1)S(=O)(=O)c1cc(C(=O)Nc2cccc(Cl)c2)ccc1F the results were GPR151 ag 0.9, MITF primary 6.6, TEAD-YAP inh 58.3* and FBW7 activator 0.5.
For CCN(CC)S(=O)(=O)c1cc(C(=O)Nc2cccc(O)c2)ccc1Cl the results were GPR151 ag -0.5, MITF primary 8.7, TEAD-YAP inh 73.2* and FBW7 activator 0.5.
`CN(C)c1ccc(N=Cc2ccccc2)cc1` gave GPR151 ag -0.4, MITF primary 18.8, TEAD-YAP inh 22.8 and FBW7 activator -0.3.
`COc1cc(OC)cc(C(=O)NC(C(=O)NCCc2ccccn2)C(C)C)c1` (configuration not stated) gave GPR151 ag -2.2, MITF primary 2.6, TEAD-YAP inh -0.6 and FBW7 activator -0.1.
O=C(O)C1Nc2c(Cl)cc(Cl)cc2C2C=CCC12 (configuration not stated) was read as GPR151 ag 1.4, MITF primary 59.4*, TEAD-YAP inh 8.5 and FBW7 activator -0.1.
c1ccc2c(Nc3nc(Nc4ccc(N5CCOCC5)cc4)c4[nH]cnc4n3)nccc2c1 was read as GPR151 ag -1.2, MITF primary 13.6, TEAD-YAP inh 37.6* and FBW7 activator -0.2.
`O=C1CCCN1CCCNc1nc(N2CCOCC2)nc2c1ncn2-c1ccccc1` gave GPR151 ag 3.7, MITF primary 2.9, TEAD-YAP inh 66.9* and FBW7 activator 0.0.
Screening Cc1ccc(S(=O)(=O)CCC(=O)N2CCC3(CC2)OCCO3)cc1 returned GPR151 ag 0.5, MITF primary -18.6, TEAD-YAP inh -33.9 and FBW7 activator -0.2.

Bioassay records (PubChem)
